In all, about 310,000 compounds went through this assay and about 14,000 (4.5%) showed an effect of 50% or more. Effects have a minus sign here. The full list was thinned out, with strong results kept by preference.
Target: human ether-à-go-go-related gene (hERG) potassium channel (human, UniProt Q12809)
Experiment: primary screen, population patch clamp on CHO cells stably expressing hERG; higher = less effect of the substance
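Also: peak tail current of the secondary pulse compared with the same well before compound.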

Chain of human ether-à-go-go-related gene (hERG) potassium channel (Q12809 whole entry, looked up): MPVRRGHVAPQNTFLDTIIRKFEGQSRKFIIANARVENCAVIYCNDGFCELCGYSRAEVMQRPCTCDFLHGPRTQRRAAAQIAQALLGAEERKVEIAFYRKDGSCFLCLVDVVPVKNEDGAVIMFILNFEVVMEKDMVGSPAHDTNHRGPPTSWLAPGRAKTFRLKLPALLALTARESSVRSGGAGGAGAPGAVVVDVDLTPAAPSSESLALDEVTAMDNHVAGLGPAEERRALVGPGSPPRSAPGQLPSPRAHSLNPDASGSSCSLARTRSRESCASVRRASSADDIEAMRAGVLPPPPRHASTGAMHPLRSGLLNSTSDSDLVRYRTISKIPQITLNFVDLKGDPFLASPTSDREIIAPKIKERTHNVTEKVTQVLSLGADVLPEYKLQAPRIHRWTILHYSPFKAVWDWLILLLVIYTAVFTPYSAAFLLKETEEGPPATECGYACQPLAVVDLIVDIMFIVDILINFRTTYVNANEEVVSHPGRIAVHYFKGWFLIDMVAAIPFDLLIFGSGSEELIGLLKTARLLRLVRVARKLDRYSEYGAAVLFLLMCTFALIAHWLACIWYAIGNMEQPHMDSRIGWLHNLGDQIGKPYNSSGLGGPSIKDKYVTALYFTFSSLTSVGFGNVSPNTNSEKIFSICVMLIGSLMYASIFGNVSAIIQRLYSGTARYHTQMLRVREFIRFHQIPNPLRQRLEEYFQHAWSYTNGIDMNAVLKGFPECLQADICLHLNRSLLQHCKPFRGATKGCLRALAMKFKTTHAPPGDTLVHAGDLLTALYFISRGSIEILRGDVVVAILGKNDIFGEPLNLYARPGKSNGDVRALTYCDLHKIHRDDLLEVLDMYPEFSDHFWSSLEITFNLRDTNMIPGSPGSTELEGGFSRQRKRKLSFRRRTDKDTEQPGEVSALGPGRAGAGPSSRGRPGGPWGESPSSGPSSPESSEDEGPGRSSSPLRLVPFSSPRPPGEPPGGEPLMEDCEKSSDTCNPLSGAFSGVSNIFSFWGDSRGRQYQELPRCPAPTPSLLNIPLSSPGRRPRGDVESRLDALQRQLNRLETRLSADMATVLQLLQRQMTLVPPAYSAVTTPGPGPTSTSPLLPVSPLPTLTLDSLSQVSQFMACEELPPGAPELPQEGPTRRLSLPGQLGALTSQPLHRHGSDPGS

Structure (SMILES) | hERG current change (%, negative = inhibition) at 10uM [%]
CC(=O)N1CCCc2cc(S(=O)(=O)N(CC(C)C)CC(C)C)ccc21 | -50.4
C=CCc1ccc(OCCn2cncn2)c(OC)c1 | 7.93
Cc1ccc(/C=N/NC(=O)CN2CCN(Cc3ccccc3Cl)CC2)o1 | -23.5
Cc1ccc(C2(C(F)(F)F)NC(=O)N3CCCN=C3S2)cc1 (centres unmarked) | 16.5
C=CCn1c(Oc2ccccc2F)nc2c1c(=O)n(C)c(=O)n2C | 2.59
COc1cc2c(=O)n(Cc3ccco3)c(=O)n(CC(=O)c3ccc(Br)cc3)c2cc1OC | -3.02
COc1ccc(C(CCN2CCN(c3ccccc3)CC2)c2c(OC)cc(OC)c3c(-c4ccccc4)cc(=O)oc23)cc1 (centres unmarked) | -9.55
Cc1cccc(NC(=O)CN2CCN(C(=O)c3cccc(-n4cnnn4)c3)CC2)c1C | -41.5
O=C(NCC1CCCO1)NC1(C(F)(F)F)Oc2ccccc2O1 (centres unmarked) | 1.63
CCO[C@H]1OC(C(=O)Nc2ccccc2)=C[C@@H](C2CC2)[C@@H]1CCCO | 1.16
Clc1ccc(Cn2c(-c3cccnc3Cl)nc3ccccc32)c(Cl)c1 | -22.1
Cn1ccc(C(=O)Nc2ccc3c(c2)OCCO3)n1 | 21.9
COC(=O)CCCc1nc2ccccc2s1 | 8.7
CC1CN(c2ccc(C(F)(F)F)cc2[N+](=O)[O-])CCN1S(C)(=O)=O (centres unmarked) | -56.9
O=C(OCc1cccc(Cl)c1)c1cc([N+](=O)[O-])ccc1N1CCOCC1 | -38.7
Cc1[nH]c(=O)[nH]c1C(=O)CCCCC(=O)OCC(=O)Nc1ccccn1 | 12.3
CCOc1ccccc1N1CCN(C(=O)COc2ccc3c(C)cc(=O)oc3c2)CC1 | -6.28
O=C1CC(N2CCN(c3ccccn3)CC2)C(=O)N1CC(c1ccccc1)c1ccccc1 (centres unmarked) | -64
CCCCCn1nc(C(=O)N(CCOC)c2c(N)n(CCCC)c(=O)[nH]c2=O)c2ccccc2c1=O | -3.44
Cl.O=C(c1cccs1)c1coc2ccc(O)c(CN(CCO)CCO)c12 | -41
CCOC(=O)c1cc2c(=O)n3ccccc3nc2n(CC(C)C)c1=NC(=O)c1c(-c2c(F)cccc2Cl)noc1C | 5.66
CCOc1nc(NCCN2CCOCC2)nc(Nc2ccc(C)cc2)n1 | -65.3
COc1cccc(C(=O)C2CCCN(Cc3cn(CC(N)=O)c4ccccc34)C2)c1 (centres unmarked) | -53

Structure (SMILES) | hERG current change (%, negative = inhibition) at 10uM [%]
O=C(CN1CCCCCCC1)Nc1ccc(Cl)cc1Cl | 35.9
COC(=O)C1CCN(Cc2ccc(C)cc2)CC1 | -22.2
COc1cc(SC)ccc1C(=O)N1CCN(c2ccccc2)CC1 | -17.2
Cn1cnnc1Sc1cc(N2CCN(S(=O)(=O)c3ccccc3)CC2)ccc1[N+](=O)[O-] | -60.5
COc1ccc(S(=O)(=O)N2CCOC23CCN(S(=O)(=O)c2cc(C)ccc2OC)CC3)cc1 | 26.8
Cc1ccc(F)c(NC(=O)c2c(-c3ccccc3)noc2C)c1 | 7.17
Cc1ccccc1NS(=O)(=O)c1ccc2c3c(cccc13)C(=O)N2C | -4.02
CN(Cc1ccccc1)C(=O)COC(=O)c1cc(S(=O)(=O)N(C)C)ccc1N1CCCC1 | 1.93
CCOC(=O)CCNC(=O)Nc1cc2nc(C)n(Cc3cccc(Cl)c3)c2nc1C | 4.33
Cl.c1ccc(CC2=NCCN2)cc1 | 7.57
Cc1nn(-c2ccccc2)c(C)c1/C=N\NS(=O)(=O)c1ccc(Cl)cc1 | -17.7
CCN1C(=O)[C@H]2[C@@H](c3ccc(C)cc3)N3C(=O)N(c4ccc(C(F)(F)F)cc4)C(=O)[C@@]3(Cc3ccccc3)[C@H]2C1=O | 16.3
Cc1cc2c(=O)n(Cc3ccco3)c(SCC(=O)NCc3ccco3)nc2s1 | -35.8
O=C(NC1CCN(Cc2ccccc2)CC1)c1cccc(Br)c1 | -63.8
COCC1CCN(Cc2nc(-c3ccc4c(c3)OCO4)no2)C1 (centres unmarked) | -17.1
O=C(Nc1c(C(=O)N2CCOCC2)cnn1-c1ccccc1)c1ccc(F)cc1 | 13.8
CSc1ccc(/C=N/NC(=O)CN2CCN(Cc3ccccc3)CC2)cc1 | -74.6
CCN1CCN(c2ccc(S(=O)(=O)N3CCOCC3)cc2NC(=O)c2ccc(Cl)s2)CC1 | -57.1
COc1ccc(CC(=O)N2CCC(n3nccc3NC(=O)C3CC3)CC2)cc1 | 13.7
C=CS(=O)(=O)c1ccc(Oc2ccc(S(=O)(=O)C=C)cc2)cc1 | -64.3
CCN1C(=O)C(=Cc2c(C)n(CC(=O)NCC3CCCO3)c3ccccc23)C(=O)N(CC)C1=S (centres unmarked) | 27.5
Cn1c(SCC(=O)Nc2ccccc2O)nnc1-c1ccco1 | -27.4
CCNC(=O)CN(c1ccc(C)cc1)S(=O)(=O)c1ccccc1 | 7.75

Structure (SMILES) | hERG current change (%, negative = inhibition) at 10uM [%]
CCCN1CCN(CCCNC(=O)c2ccc3c(Cl)c4c(nc3c2)CCCC4)CC1 | -61.1
Clc1ncccc1-c1nc2ccccc2n1Cc1ccccc1 | -33.5
CCCCCn1c(SCC(=O)CC(=O)OCC)nc2cc(C(=O)N3CCC(C(N)=O)CC3)ccc2c1=O | -17.7
CC(NC(=O)COc1ccc(S(=O)(=O)N2CCOCC2)cc1)c1ccccc1 (centres unmarked) | -4.63
Cc1c(C(=O)N2CCCCC2)c(S(=O)(=O)N2CCN(c3ccc(Cl)cc3)CC2)c(C)n1C | -55.7
COc1ccc(CN2CC(=O)N(c3ccc(C)c(C)c3)C2=S)cc1OC | 12.2
O=C(COC(=O)c1cc([N+](=O)[O-])ccc1N1CCOCC1)Nc1c(Cl)cccc1Cl | -5.53
CCOc1nc(NCCO)nc(Nc2ccc([N+](=O)[O-])cc2)n1 | -9.66
O=C(C1CC(=O)N(c2ccc3c(c2)OCCO3)C1)N1CCN(Cc2ccccc2)CC1 (centres unmarked) | 0.404
Cc1cc(C)n(-c2ccc(Cl)c(C(=O)OCC(=O)N3CCCCC3C)n2)n1 (centres unmarked) | -4.12
N#Cc1ccc(OCCN2CCc3ccccc3C2)cc1 | -45.2
Cc1cc(C)cc(OCC(=O)NNC(=O)c2cc(C)[nH]n2)c1 | 13.9
CCC(Sc1nnc(-c2ccc(C)c(Cl)c2)n1CC)C(=O)Nc1nccs1 (centres unmarked) | -20.6
O=C(Cc1ccc(S(=O)(=O)N2CCCC2)s1)N1CCN(c2ccc(F)cc2)CC1 | -56.2
OC[C@@H]1CCCN1Cc1cn(-c2ccccc2)nc1-c1ccc2c(c1)OCO2 | -24.2
Cc1cc(C)c(S(=O)(=O)NCC2CCC(C(=O)NCCCN3CCC(C)CC3)CC2)c(C)c1 (centres unmarked) | -77.2
CCCCC(=O)NC(=S)Nc1cc(C(=O)O)ccc1Cl | 11.2
CCOc1ncccc1C(=O)OCC(=O)Nc1ccc2c(c1)OCO2 | 12.6
CC(OCC(O)CN1CCCCC1CCO)c1ccc(Cl)cc1 (centres unmarked) | 4.2
O=C(COc1ccc(Br)cc1CO)Nc1ccccc1F | -2.36
Cc1cccn2c(=O)nc(SCC(=O)N3CCN(c4ccccc4)CC3)nc12 | -67.6
Cl.O=C(CCN1CCN(c2ccccc2F)CC1)c1ccc(Br)cc1 | -84.5
Cc1ccccc1CN(c1ccc(C(=O)NCc2ccccn2)cc1)S(C)(=O)=O | -35.4

Structure (SMILES) | hERG current change (%, negative = inhibition) at 10uM [%]
CCOC(=O)N1CCN(C(=O)C2CCN(S(=O)(=O)c3ccc(F)cc3)CC2)CC1 | -19.3
COCCCNC(=O)CC(NS(=O)(=O)c1ccc(Cl)cc1)c1ccc(OC)cc1 (centres unmarked) | -0.0404
COC(=O)c1ccccc1NC(=S)N1CCC(N2CCCCC2)CC1 | -12.2
CC1(C)Cc2nc3oc4c(NCc5ccccc5)ncnc4c3cc2CO1 | -10.7
COc1ccc(C(=O)NCC(=O)OCc2ccc([N+](=O)[O-])cc2)cc1 | -58.3
O=C(CSc1nc2c(sc3ccccc32)c(=O)n1Cc1ccco1)NCC1CCCO1 (centres unmarked) | -13.9
CC(=O)c1ccc(OCc2ccc(C(=O)c3ccccc3)cc2)cc1 | 0.433
CC(C)C(=O)N(Nc1nc2ccccc2s1)C(=O)C(C)C | -0.224
COc1ccc(C)cc1S(=O)(=O)N1CCN(S(=O)(=O)c2cc(C)ccc2OC)CC1 | -1.43
CC1(COS(N)(=O)=O)CCCCC1 | 1.76
CCOC(=O)C1=C(C)N(c2ccc(Cl)cc2)C(=O)NC1c1cccc([N+](=O)[O-])c1 (centres unmarked) | -24.8
N#C/C(=N\Nc1ccc([N+](=O)[O-])cc1)C(N)=S | 13.4
COc1ccc(CCn2c(=N)c(C(=O)NC3CCCC3)cc3c(=O)n4ccccc4nc32)cc1OC | -79.2
CCc1ccc2nc3nc(C)cc(C)c3c(N)c2c1 | 1.12
O=C(NCCc1ccccc1)C1CCCN(c2ncnc3c2nc2n3CCCCC2)C1 (centres unmarked) | -59.9
Cn1c(-c2ccc(F)cc2)cnc1NCc1ccccc1F.O=C(O)C(=O)O | -27.3
CC(C)Oc1cccc(C(=O)C2CCCN(Cc3ccon3)C2)c1 (centres unmarked) | -3.37
NC(=O)CSc1ncc(-c2ccc([N+](=O)[O-])cc2)[nH]1 | -14.6
COc1ccccc1Nc1nc(N)nc(CN2CCC(C)CC2)n1 | -67.5
CC(C)COc1ccc(C(=O)CCN2CCCCC2)cc1.Cl | -41.4
